Measurements from PubChem BioAssay.
Calls of active or inactive are those of the source. Unless noted, how the calls were made is not given here.

Assays:
[1] = test system: Wnt5a (protein binding on small-molecule microarray); assay: small molecules binding Wnt5a protein – biophysical, small-molecule microarray, 635/667 nm fluorescence, primary screen (AID 1142); conditions: 635 nm fluorescence, higher = more signal;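 further: fluorescence read at 667 nm with signal to noise per printed feature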
[2] = ATP-based viability of Huh7 replicon cells – cell-based, CellTiter-Glo luminescence, basal, 48 h, cytotoxicity control for HCV replication inhibitor project, primary screen (AID 1143); conditions: higher = more signal, called active from +8 up or from −8 down;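 further: Huh7 hepatoma cells carrying a hepatitis C replication reporter with no stimulus; test concentration not given here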
[3] = Pseudomonas biofilm growth suppression – PAO1 strain, BacTiter-Glo luminescence, LB-PBS, primary screen (AID 1144); conditions: P. aeruginosa PAO1 biofilm, 12 h, higher = more signal
[4] = basal CRE-LacZ reporter activity in PC12 – cell-based, unstimulated, primary screen (AID 1145); conditions: no forskolin, luminescence, 4.5 h, higher = more signal, called active from +8 up or from −8 down
[5] = forskolin-driven CRE-LacZ activity in PC12 – cell-based, CRE-LacZ reporter, forskolin-stimulated, primary screen (AID 1146); conditions: luminescence, 4.5 h, higher = more signal, called active from +8 up or from −8 down;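 further: PC12 cells with 6xCRE LacZ reporter stimulated by forskolin 10 µM; beta-galactosidase reporter signal reflecting CREB driven transcription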
[6] = molecular target: Streptavidin (Streptomyces avidinii) (UniProt P22629); assay: compounds binding control protein streptavidin – biophysical, small-molecule microarray, 635/667 nm fluorescence, artefact control for SMM compound annotation, primary screen (AID 1147); conditions: higher = more signal;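 further: signal reflects streptavidin binding to arrayed compounds as a control protein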
Sequence of Streptavidin (Streptomyces avidinii) (P22629 whole entry, looked up): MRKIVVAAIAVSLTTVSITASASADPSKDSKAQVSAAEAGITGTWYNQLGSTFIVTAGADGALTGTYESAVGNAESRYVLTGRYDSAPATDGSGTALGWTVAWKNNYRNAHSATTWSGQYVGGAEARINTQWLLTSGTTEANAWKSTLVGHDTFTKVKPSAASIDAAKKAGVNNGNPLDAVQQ

[7] = probe aInhba binding on compound microarray – biochemical, small-molecule microarray, 635/667 nm fluorescence, primary screen (AID 1148); conditions: higher = more signal;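 further: score merges 667nm spot fluorescence with signal-to-noise for antibody binding to printed compounds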
Torsin-1A (Homo sapiens) [8] = molecular target: Torsin-1A (Homo sapiens) (UniProt O14656); assay: TOR1A wild-type binding on microarray – cell lysate, small-molecule microarray, lysate, 635/667 nm, primary screen (AID 1149); conditions: COS7 hTOR1A-WT lysate, 635 nm fluorescence, higher = more signal
Sequence of Torsin-1A (Homo sapiens) (O14656 whole entry, looked up): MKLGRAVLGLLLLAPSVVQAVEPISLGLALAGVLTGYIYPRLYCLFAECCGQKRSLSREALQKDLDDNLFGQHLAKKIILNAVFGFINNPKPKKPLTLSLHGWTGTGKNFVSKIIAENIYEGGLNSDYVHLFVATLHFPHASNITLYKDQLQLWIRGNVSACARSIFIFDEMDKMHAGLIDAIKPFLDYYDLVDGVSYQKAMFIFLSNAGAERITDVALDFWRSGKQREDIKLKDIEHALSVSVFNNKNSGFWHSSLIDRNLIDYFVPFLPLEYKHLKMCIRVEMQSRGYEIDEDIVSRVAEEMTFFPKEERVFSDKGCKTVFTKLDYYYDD

Torsin-1A (Homo sapiens) [9] = molecular target: Torsin-1A (Homo sapiens) (UniProt O14656); assay: torsin A mutant lysate binding on microarrays – cell lysate, small-molecule microarray, COS7 lysate, 635/667 nm fluorescence, primary screen (AID 1150); conditions: COS7 hTOR1A mutant lysate, 635 nm fluorescence, higher = more signal;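 further: score pools 667 nm emission and signal to noise measuring lysate protein binding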
[10] = test system: Sonic hedgehog protein (Shh); assay: Sonic hedgehog microarray binding compounds – biochemical, small-molecule microarray, 635/667 nm fluorescence, primary screen (AID 1151); conditions: 635 nm fluorescence, higher = more signal;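 further: Shh protein binding to compounds spotted on small-molecule microarray slides; score combines spot fluorescence intensity with signal-to-noise across triplicate slides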
[11] = optical density shifts of acrAB sulA E. coli – strain DRC41, OD650, 48 h, E. coli filamentation inducer project, primary screen (AID 1152); conditions: higher = more signal, called active from +8 up or from −8 down;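 further: E. coli MC1000 strain DRC41 lacking acrAB efflux pump and sulA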
[12] = probe aLefty1 binding on compound microarray – biochemical, small-molecule microarray, 635/667 nm fluorescence, primary screen (AID 1153); conditions: higher = more signal;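 further: score merges spot fluorescence with signal-to-noise ratio from the scanned slide images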
[13] = plasmodial surface anion channel blockers, osmotic lysis – cell-based, P. falciparum Indochina, OD700, 1 h, primary screen (AID 1154); conditions: P. falciparum Indochina infected RBC osmotic lysis, higher = more signal, called active from +8 up or from −8 down
[14] = plasmodial surface anion channel blockers, osmotic lysis – cell-based, P. falciparum Indochina, OD700, 2 h, primary screen (AID 1155);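 further: lysis reports solute entry through the parasite surface anion channel PSAC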; conditions: P. falciparum Indochina infected erythrocytes, higher = more signal, called active from +8 up or from −8 down
[15] = changes in parasitized red cell lysis, either direction – P. falciparum Indochina, OD700, 3 h, PSAC antagonist project, primary screen (AID 1156); conditions: P. falciparum-infected erythrocytes, osmotic lysis, higher = more signal, called active from +8 up or from −8 down
[16] = plasmodial surface anion channel blockers, osmotic lysis – cell-based, P. falciparum Indochina, OD700, 18 h, primary screen (AID 1157); conditions: P. falciparum Indochina infected erythrocytes, osmotic lysis OD700, 18 h; higher = more signal, called active from +8 up or from −8 down
[17] = S6 kinase pathway phospho-S6 level changes – cell-based, A549, cytoblot, luminescence, serum-stimulated, primary screen (AID 1158); conditions: 5 h, higher = more signal;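 further: serum-stimulated A549 lung adenocarcinoma cells; signal is phosphorylated S6 detected by cytoblot immunostaining with HRP secondary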
[18] = molecular target: NADPH oxidase 2 (Homo sapiens) (UniProt P04839); assay: compounds shifting NOX2 Amplex Red fluorescence – cell-based, HEK293-NOX2, PMA-stimulated, NOX inhibitor project, primary screen (AID 1159); conditions: 45 min, higher = more signal, called active from +8 up or from −8 down; further: test concentration not given here
Sequence of NADPH oxidase 2 (Homo sapiens) (P04839 whole entry, looked up): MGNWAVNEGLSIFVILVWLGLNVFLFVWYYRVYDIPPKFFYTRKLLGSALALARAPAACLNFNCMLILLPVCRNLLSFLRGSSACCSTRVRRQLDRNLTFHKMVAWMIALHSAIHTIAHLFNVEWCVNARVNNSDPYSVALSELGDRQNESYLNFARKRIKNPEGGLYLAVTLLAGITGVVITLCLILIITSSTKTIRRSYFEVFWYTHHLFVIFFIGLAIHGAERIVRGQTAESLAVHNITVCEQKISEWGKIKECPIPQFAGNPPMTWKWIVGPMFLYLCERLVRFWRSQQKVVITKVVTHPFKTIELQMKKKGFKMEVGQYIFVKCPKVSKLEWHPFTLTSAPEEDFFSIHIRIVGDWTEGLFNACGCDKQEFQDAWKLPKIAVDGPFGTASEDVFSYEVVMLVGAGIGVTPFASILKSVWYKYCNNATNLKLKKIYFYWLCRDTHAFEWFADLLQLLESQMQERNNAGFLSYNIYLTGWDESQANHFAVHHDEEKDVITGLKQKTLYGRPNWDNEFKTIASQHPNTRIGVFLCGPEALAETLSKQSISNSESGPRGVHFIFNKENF

[19] = molecular target: NADPH oxidase 4 (Homo sapiens) (UniProt Q9NPH5); assay: compounds shifting NOX4 Amplex Red fluorescence – cell-based, HEK293-NOX4, tetracycline-induced, NOX inhibitor project, primary screen (AID 1160); conditions: HEK293-NOX4, Amplex Red H2O2 fluorescence, 45 min; higher = more signal, called active from +8 up or from −8 down
Sequence of NADPH oxidase 4 (Homo sapiens) (Q9NPH5 whole entry, looked up): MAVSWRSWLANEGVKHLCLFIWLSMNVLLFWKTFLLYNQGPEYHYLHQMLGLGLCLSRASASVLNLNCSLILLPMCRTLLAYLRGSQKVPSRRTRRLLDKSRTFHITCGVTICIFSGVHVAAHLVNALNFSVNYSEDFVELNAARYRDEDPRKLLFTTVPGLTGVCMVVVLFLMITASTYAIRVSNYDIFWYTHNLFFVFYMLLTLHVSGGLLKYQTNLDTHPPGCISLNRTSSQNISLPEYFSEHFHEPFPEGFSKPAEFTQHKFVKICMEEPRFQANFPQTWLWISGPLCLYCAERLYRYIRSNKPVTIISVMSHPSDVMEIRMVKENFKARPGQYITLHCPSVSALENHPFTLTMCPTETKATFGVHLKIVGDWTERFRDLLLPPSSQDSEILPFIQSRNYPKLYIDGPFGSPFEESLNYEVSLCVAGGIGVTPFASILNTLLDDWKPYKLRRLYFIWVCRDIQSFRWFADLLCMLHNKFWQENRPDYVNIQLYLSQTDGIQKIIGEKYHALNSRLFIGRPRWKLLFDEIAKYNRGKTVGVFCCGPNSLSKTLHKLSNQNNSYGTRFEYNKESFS

[20] = molecular target: NADPH oxidase 5 (Homo sapiens) (UniProt Q96PH1); assay: compounds shifting NOX5 Amplex Red fluorescence – cell-based, HEK293-NOX5, NOX inhibitor project, primary screen (AID 1161); conditions: HEK293-NOX5, ionomycin, 45 min, higher = more signal
Sequence of NADPH oxidase 5 (Homo sapiens) (Q96PH1 whole entry, looked up): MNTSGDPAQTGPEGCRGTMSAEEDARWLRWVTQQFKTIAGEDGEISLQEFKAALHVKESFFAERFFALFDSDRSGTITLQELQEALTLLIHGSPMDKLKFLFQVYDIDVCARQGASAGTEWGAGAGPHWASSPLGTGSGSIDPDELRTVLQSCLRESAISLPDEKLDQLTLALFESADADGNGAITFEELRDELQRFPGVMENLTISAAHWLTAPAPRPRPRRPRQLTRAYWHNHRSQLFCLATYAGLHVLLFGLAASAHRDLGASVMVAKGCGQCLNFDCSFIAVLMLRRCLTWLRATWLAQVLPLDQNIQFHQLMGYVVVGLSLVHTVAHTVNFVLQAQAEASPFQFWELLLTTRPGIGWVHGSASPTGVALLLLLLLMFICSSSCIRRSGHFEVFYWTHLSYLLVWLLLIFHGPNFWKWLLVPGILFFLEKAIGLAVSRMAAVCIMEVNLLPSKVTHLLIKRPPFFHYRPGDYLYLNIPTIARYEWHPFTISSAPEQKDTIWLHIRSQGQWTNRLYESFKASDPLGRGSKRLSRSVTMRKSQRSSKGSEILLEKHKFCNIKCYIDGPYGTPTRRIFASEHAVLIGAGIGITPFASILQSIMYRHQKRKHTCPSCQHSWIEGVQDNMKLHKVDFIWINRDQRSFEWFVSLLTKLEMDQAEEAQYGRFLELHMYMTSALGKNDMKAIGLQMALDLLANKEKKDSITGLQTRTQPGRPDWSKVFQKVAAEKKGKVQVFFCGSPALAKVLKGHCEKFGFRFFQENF

Row | SMILES | composite z-score [1] | z-score [2] | z-score [3] | z-score [4] | z-score [5] | composite z-score [6] | composite z-score [7] | composite z-score (Torsin-1A (Homo sapiens) [8]) | composite z-score (Torsin-1A (Homo sapiens) [9]) | composite z-score [10] | z-score [11] | composite z-score [12] | z-score [13] | z-score [14] | z-score [15] | z-score [16] | z-score [17] | z-score [18] | z-score [19] | z-score [20]
1 | COC(=O)[C@@]1(Cc2ccc(OC)cc2)[C@H]2c3cc(C(=O)N(C)C)n(Cc4nc5ccccc5[nH]4)c3C[C@H]2CN1C(=O)c1ccccc1 | 0.38 | -3.83 (inactive) | 0.179 (inactive) | -0.375 (inactive) | -0.139 (inactive) | 1.12 | 0.698 | 0.314 | 0.432 | -0.388 | -2.02 (inactive) | 0.905 | 2.03 (inactive) | 0.724 (inactive) | 0.482 (inactive) | 1.25 (inactive) | 0.123 | 0.576 (inactive) | 1.85 (inactive) | 2.4
2 | O=C1c2ccccc2[C@](Cc2ccccc2I)(C(=O)NCc2ccccc2)[C@H](c2ccc(CO)cc2)N1C1CCCCC1 | 0.52 | -4.84 (inactive) | -0.479 (inactive) | 0.0655 (inactive) | -0.183 (inactive) | 1.71 | 0.295 | 0.326 | 0.489 | 1.75 | 1.28 (inactive) | 0.254 | 2.39 (inactive) | 0.105 (inactive) | 0.0371 (inactive) | -1.34 (inactive) | 3.43 | 1.65 (inactive) | 0.289 (inactive) | 1.35
3 | COC(=O)[C@H](Cc1ccccc1)N1CC(/C=C/C2CC2)=C[C@@H]1[C@@H](O)Cc1ccccc1 | 0.624 | -1.63 (inactive) | -1.18 (inactive) | 3.31 (inactive) | 5.89 (inactive) | 0.756 | 0.0471 | 0.957 | -0.038 | 1.81 | 0.974 (inactive) | 0.0082 | 1.97 (inactive) | 0.189 (inactive) | -0.427 (inactive) | 0.401 (inactive) | 0.306 | -0.193 (inactive) | 0.058 (inactive) | 0.424
4 | C[N+](C)(C)CCCC[C@@H]1NC(=O)[C@@H]2C[C@H](C(=O)O)[C@H](c3ccc(O)cc3)N2C1=O | -0.535 | 0.462 (inactive) | -0.771 (inactive) | 0.0043 (inactive) | 0.563 (inactive) | -1.08 | -0.103 | -1.07 | -0.909 | -0.0334 | -0.105 (inactive) | -0.248 | 0.277 (inactive) | 0.156 (inactive) | -0.0003 (inactive) | 0.0583 (inactive) | 0.423 | -0.0831 (inactive) | -0.223 (inactive) | 0.903
5 | COc1ccc(NC(=O)O[C@H]2[C@H](OC(=O)Nc3ccc4c(c3)OCO4)[C@@H](OC(=O)Nc3ccc4c(c3)OCO4)[C@@H](OC)O[C@@H]2CO)cc1 | 0.201 | -3.73 (inactive) | -0.488 (inactive) | 1.85 (inactive) | -0.559 (inactive) | 1.38 | 0.277 | 0.812 | 1.27 | 1.27 | 0.898 (inactive) | 0.33 | 5.81 (inactive) | 1.13 (inactive) | 0.081 (inactive) | 0.521 (inactive) | -0.182 | -3.33 (inactive) | -0.666 (inactive) | -2.16
6 | CCCC=C(CCC)[C@@H](NP(=O)(c1ccccc1)c1ccccc1)c1ccc(C(F)(F)F)cc1 | 0.71 | -0.407 (inactive) | 0.592 (inactive) | 0.0041 (inactive) | 0.0568 (inactive) | 0.0838 | -0.0833 | 0.316 | 0.0932 | -0.395 | -1.5 (inactive) | -0.485 | -0.56 (inactive) | -0.647 (inactive) | -0.309 (inactive) | -1.24 (inactive) | 0.828 | 0.147 (inactive) | 1.46 (inactive) | 1.81
7 | O=C1NC(=O)C2C1C=CC(C(O)c1cc(C(F)(F)F)cc(C(F)(F)F)c1)N2Nc1ccc(Cl)cc1Cl (stereo not given) | 0.465 | -1.32 (inactive) | -0.673 (inactive) | -0.329 (inactive) | 0.78 (inactive) | 0.416 | 0.069 | -0.371 | 0.357 | -0.384 | -2.29 (inactive) | 0.546 | 0.321 (inactive) | 0.168 (inactive) | -1.6 (inactive) | 0.998 (inactive) | -1.41 | 0.128 (inactive) | -5.87 (inactive) | -2.22
8 | CC(C)(C)OC(=O)CC[C@@]1(C(=O)O)N=C(c2ccc(OCCCO)cc2)O[C@@H]1c1ccccc1CN=[N+]=[N-] | 0.48 | 0.625 (inactive) | -0.21 (inactive) | -0.128 (inactive) | -0.912 (inactive) | 0.725 | 0.239 | 0.0835 | 0.104 | -1.03 | 0.648 (inactive) | 0.479 | 24.5 (active) | 10 (active) | -0.0836 (inactive) | 1.53 (inactive) | 0.0274 | 0.716 (inactive) | 0.691 (inactive) | 1.53
9 | C=CC[C@@]12N=C(c3ccc(OCCCO)cc3)O[C@@H]1c1ccccc1N(CCS(=O)(=O)c1ccccc1)C2=O | 0.518 | -3.23 (inactive) | -0.196 (inactive) | -0.744 (inactive) | -2.22 (inactive) | 1.41 | 0.136 | 0.558 | 0.264 | 1.62 | -0.309 (inactive) | 0.199 | 33.3 (active) | 28.5 (active) | 3.7 (inactive) | 8.56 (active) | 0.766 | -1.55 (inactive) | 0.599 (inactive) | -1.91
